# Bioassay records (PubChem)
# Anthrax LF prot: anthrax lethal factor protease inhibition. P15917. multiplex microsphere protease cleavage assay, LF. inhibition, % at 10 µM. 0.12% of 360,000 active
# BoNT-F LC inh: blocks Botulinum neurotoxin F light chain protease | inhibition, % at 10 µM | Multiplex microsphere protease cleavage assay, flow cytometry | 0.22% of 360,000 active; in the data active = inhibition above about 35%, passing the limit was not always enough; inconclusive = no clear call, values can overlap the other calls
# BoNT A protease: blocks Botulinum neurotoxin A light chain protease; multiplex microsphere protease substrate cleavage, flow cytometry; inhibition, % at 10 µM; 0.17% of 360,000 active
# Vc quorum ag: induces V. cholerae light production without autoinducers. V. cholerae BH1578 lux reporter, luminescence, 6 h. activation, % at 18.7 µM. 0.16% of 350,000 active. AID 588436; in the data active = activation mostly above about 9.7%, no sharp cut-off; inconclusive = no clear call, values can overlap the other calls; inactive = mostly below about 3.7%
# Bead autofluor: flagged as autofluorescent in microsphere protease counterscreen. compound autofluorescence counterscreen, microsphere flow cytometry; stronger effect = higher value. fluorescence intensity (no concentration beside the values). 3.1% of 360,000 active. AID 624483; in the data active = fluorescence intensity above about 16000; inconclusive = no clear call, values can overlap the other calls
# A number is an active result; - = inactive; ? = inconclusive; . = not tested or not shown. An excerpt weighted towards active compounds, which were near 3.5% of everything screened. Rule as the data show it, unless noted: active = inhibition above about 30%; inconclusive = no clear call, values can overlap the other calls; inactive = below that.
SMILES,Anthrax LF prot,BoNT-F LC inh,BoNT A protease,Vc quorum ag,Bead autofluor
CC1(c2nnc(-c3cccc(Cl)c3)o2)CC(c2ccccc2F)=NO1 (stereo unspecified),-,-,-,-,-
CCOC(=O)C(C)Sc1cc(CS(=O)(=O)c2ccccc2)nc(-c2ccccc2)n1 (stereo unspecified),-,-,?,-,20917
Cn1c(=O)c(=O)n(C)c2cc(S(=O)(=O)N3CC(=O)N(CCc4ccccc4)C(=O)C3)ccc21,-,-,-,-,-
COc1ccc(-c2oc(NC(=O)CSc3ncn[nH]3)c(C#N)c2-c2ccc(OC)cc2)cc1,-,-,-,-,22915
CCOC(=O)CSc1nc2c(c(=O)[nH]c(=O)n2C)n1C/C=C(/C)Cl,-,-,?,-,24116
Cc1cccc(NS(=O)(=O)c2cccc(C(=O)Nc3cccc(C(=O)O)c3)c2)c1,-,?,-,-,-
O=C(OC1CCCCC1=O)c1cc(Cl)ccc1[N+](=O)[O-] (stereo unspecified),-,-,-,-,-
CC(=NNC(=S)N1CC2CCC(CC2)C1)c1ccccn1,52,60,-,-,-
CCN(CC)c1ccc(/C=N/n2nnnc2N)c(O)c1,-,-,-,-,22051
CCn1c(C)nc2cc(C(=O)N3N=C(CCOC)CC3(O)C(F)(F)F)ccc21 (stereo unspecified),.,.,.,-,.
Nc1nnc(SCc2ccc(F)cc2)s1,-,-,?,-,23088
C=CCn1c(SCC(=O)Nc2ccccc2CC)nnc1-c1ccncc1,-,-,-,-,23141
COCCNC(=O)CSc1nc2nn(-c3ccccc3)c(=O)c-2c2n1CCCCC2,-,-,-,-,-
CCOc1ccc(N(C(C)C(=O)N2CCOCC2)S(C)(=O)=O)cc1 (stereo unspecified),-,?,-,-,-
COc1cc(-c2nnc(COC(=O)c3ccc(C)o3)o2)cc(OC)c1OC,-,-,-,-,-
CCOC(=O)CC(=O)CSc1ccc2nnc(-c3ccc(F)cc3)n2n1,-,-,-,-,-
Cc1ccc(NC(=O)c2ncn(CCCN3CCN(Cc4cccc5ccccc45)CC3)n2)cc1C,-,-,-,-,-
Cc1ccc(C(=O)OCC(=O)c2ccccc2)cc1,-,-,-,-,-
Cc1ccc(-c2noc(CN(C(=O)C34CC5CC(CC(C5)C3)C4)C(C)C)n2)cc1,-,-,-,-,22906
CCOc1ccc(OCCNC(=O)C(NC(=O)c2c(F)cccc2F)C(C)C)cc1 (stereo unspecified),.,.,.,-,.
COC(=O)C1=CN(CC2CCCO2)C=C(C(=O)OC)C1c1ccsc1 (stereo unspecified),-,-,-,-,22638
COc1ccc(-c2onc3ccc(C(=O)/C=C/N(C)C)cc23)cc1,-,45,-,-,-
O=C(Nc1cccc(F)c1)C1CCCN(S(=O)(=O)c2ccc(-n3cnnn3)cc2)C1 (stereo unspecified),-,-,-,-,-
C=C(C)Cc1c(C)c(C#N)c2[nH]c3ccccc3n2c1=O,-,-,-,-,-
O=C(Nc1nc2c(s1)CN(Cc1ccccc1)CC2)C1CCC1,-,-,-,-,-
SMILES,Anthrax LF prot,BoNT-F LC inh,BoNT A protease,Vc quorum ag,Bead autofluor
COc1ccc(CCN2C(=O)N[C@@H](C(C)C)C2=O)cc1,-,-,-,-,-
CNC(=O)CCCc1nc(-c2ccccc2Cl)no1,-,-,-,-,17469
CCCCn1c(SCC(N)=O)nnc1-c1ccco1,-,-,-,-,22326
COC(=O)c1cc(NC(=O)CSc2nncn2C)cc(C(=O)OC)c1,-,-,-,-,20871
COc1cc2cc(C(c3nnnn3C3CCCC3)N(C)C3CCCCC3)c(=O)[nH]c2cc1OC (stereo unspecified),-,-,-,-,21407
Cc1c(CCC(=O)O)c(=O)n2c([nH]c3ccccc32)c1C#N,-,-,-,-,20757
CC(=O)Nc1ccc(Nc2ncnc3c2cnn3-c2ccccc2)cc1,-,-,?,-,23123
C/C(=N/NC(=O)CNC(=O)c1cccnc1)c1ccc(Cl)c(Cl)c1,-,-,-,-,-
COC(=O)C1=C(C)N(Cc2ccc(OC)cc2)C(=O)C1,-,-,-,-,20549
CN(C(=O)CSc1nc2ccccc2c(=O)n1-c1ccccc1Cl)C1CCS(=O)(=O)C1 (stereo unspecified),-,-,-,-,-
COc1ccc(-c2cc(C(=O)N3CCCc4ccccc43)no2)cc1OC,-,-,-,-,22113
Fc1ccc(-c2cc(C(F)(F)F)nc(-n3cncn3)n2)cc1,-,-,-,-,21601
COc1ccc(C(CNC(=O)c2ccco2)N2CCCC2)cc1 (stereo unspecified),-,-,-,-,?
CN1CCCC(OC(=O)c2cccc(Br)c2)C1 (stereo unspecified),-,?,-,-,-
O=C(CCSc1ccccn1)c1ccccc1,-,-,-,-,-
O=C(CCc1ccccc1)NC(=S)Nc1cc(C(F)(F)F)ccc1N1CCOCC1,-,-,-,-,19113
CC(=O)C1C(c2ccc3ncccc3c2)NC(=O)NC1(O)C(F)(F)F (stereo unspecified),-,-,-,-,22750
CN(C(=O)COC(=O)c1ccccc1C(=O)N1CCN(c2ccccc2)CC1)c1ccccc1,-,-,-,-,-
CC(OC1=CC(=O)CCC1)C(=O)c1ccccc1 (stereo unspecified),-,-,-,-,20377
O=C(Nc1ccc(F)cc1)NC1(C(=O)NCc2ccco2)CCCCC1,-,-,-,-,16458
O=C(CCc1nc(-c2ccccc2)no1)Nc1cccnc1,-,-,-,-,-
CC(C)c1ccc(-c2nnn(CCC(=O)O)n2)cc1,-,-,-,-,16264
CC1COC(Cn2c3ccccc3c3ccccc32)O1 (stereo unspecified),-,?,?,-,-
Cc1ccc2oc3c(c(=O)c2c1)C(c1cccc(Br)c1)N(Cc1ccco1)C3=O (stereo unspecified),-,-,-,-,18391
CCS(=O)(=O)C(=C(Nc1ccc(OC)cc1)Nc1ccc(OC)cc1)S(=O)(=O)CC,-,-,-,-,22992
SMILES,Anthrax LF prot,BoNT-F LC inh,BoNT A protease,Vc quorum ag,Bead autofluor
C[C@H](CCC(=O)NCC(=O)O)[C@H]1CC[C@H]2C3[C@H](O)C[C@@H]4C[C@H](O)CC[C@]4(C)[C@H]3C[C@H](O)[C@]12C (stereo partly specified),-,-,-,-,-
COc1cc(OC)cc(C(=O)N[C@H](C(=O)OCC(=O)N2CCc3ccccc32)C(C)C)c1,-,-,-,-,-
c1ccc(-c2nc(-n3ccnc3)nc(-n3ccnc3)n2)cc1,-,-,-,-,-
Cc1ccc(CNc2ccc3c(c2)ncn3C)cc1,-,-,-,-,-
Cc1cccc(-n2c(SCC(=O)N3CCCC3)nc3n[nH]c(C)c3c2=N)c1,-,-,?,-,22446
CC(C)OCCCNC(=O)c1ccc(Br)cc1,-,-,-,-,-
CCCCn1c(O)c(C(C)=NCCc2c[nH]c3ccccc23)c(=O)[nH]c1=O,-,?,-,-,-
COc1ccc(Cc2noc(CN3CCCN(C4Cc5ccccc5C4)CC3)n2)cc1OC,-,-,-,-,-
CC(C)Sc1nc2ccccc2n1CC(=O)NCc1ccc2c(c1)OCO2,-,-,?,-,22521
